Results reported in PubChem BioAssay AID493168 (National Center for Advancing Translational Sciences (NCATS), 2011).
Records with an inconclusive call do not appear. Active and inactive are the calls of the source. Calls follow the shape of the dose curve; as a rule, active = well fitted inhibition curve with a large enough effect; inconclusive = small, poorly fitted or top-dose-only effect, or effect the other way; inactive = flat fitted curve, though single readings scatter.

The compounds below were run against Ubiquitin carboxyl-terminal hydrolase 2 (Homo sapiens) (UniProt O75604) (assay: Confirmation Assay for Inhibitors of Ubiquitin-specific Protease USP2a Using CHOP2 as the Reporter). Details: USP2 core, Ub-CHOP2 coupled reporter fluorescence; series mostly up to 38.3 µM; activity change, negative = inhibition: at the top concentration.
How it was run: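 USP2 core (10 nM final) was preincubated with compound for 30 min at RT in Tris-HCl pH 8.0, CaCl2, beta-mercaptoethanol, CHAPS. Ub-CHOP2 and reporter substrate (25 nM final each) were added, and fluorescence (Ex 485/Em 531 nm) was read after 60 min.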
Also: nearly all actives have a fitted effect of over 55% in size.
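For activity change, negative = inhibition in this document: plate controls were DMSO wells for no effect and full inhibition by NEM control for full effect.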
Potency is read from the fitted curve at half-maximal effect.

Ubiquitin carboxyl-terminal hydrolase 2 (Homo sapiens), sequence (O75604 whole entry, looked up): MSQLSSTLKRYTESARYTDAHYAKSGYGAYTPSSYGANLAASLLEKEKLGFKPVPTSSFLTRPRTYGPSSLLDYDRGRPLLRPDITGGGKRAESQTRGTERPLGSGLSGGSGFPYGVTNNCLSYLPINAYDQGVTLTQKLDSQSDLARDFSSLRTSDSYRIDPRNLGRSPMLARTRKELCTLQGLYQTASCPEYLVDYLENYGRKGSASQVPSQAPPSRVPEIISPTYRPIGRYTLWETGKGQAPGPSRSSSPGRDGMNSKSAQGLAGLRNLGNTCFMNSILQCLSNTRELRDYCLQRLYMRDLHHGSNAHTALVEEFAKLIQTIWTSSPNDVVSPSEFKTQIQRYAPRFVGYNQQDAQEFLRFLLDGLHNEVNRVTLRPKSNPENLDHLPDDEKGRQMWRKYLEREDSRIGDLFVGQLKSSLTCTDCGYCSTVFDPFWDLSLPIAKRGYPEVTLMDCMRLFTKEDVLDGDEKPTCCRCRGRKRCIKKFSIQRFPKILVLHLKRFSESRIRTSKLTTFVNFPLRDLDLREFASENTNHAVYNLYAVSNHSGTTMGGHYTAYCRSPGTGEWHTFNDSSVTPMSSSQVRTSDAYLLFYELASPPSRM

SMILES	activity change, negative = inhibition	Potency
Cc1[nH]c2ccccc2c1C(c1ccccn1)c1c(C)[nH]c2ccccc12	-0.144% (inactive)	
Cc1ccccc1N=C1NC(=O)CS1	4.13% (inactive)	
CCCCCCCCCCC[N+](C)(C)CC/C=C1/c2ccccc2Sc2ccc(Cl)cc21		9.27 µM (active)
CC(NC(=O)COc1ccccc1-c1ccccc1)c1ccccc1 (centres undefined)	2.1% (inactive)	
COc1cccc(C(=O)NCc2ccc3[nH]c(C)cc3c2)c1	-0.781% (inactive)	
Cc1noc(NS(=O)(=O)c2ccc(N3CC(O)=C(c4ccccc4)C3=N)cc2)c1C	3.36% (inactive)	
CN(C)S(=O)(=O)c1cccc(NC(=S)NNC(=O)c2cc3ccccc3cc2O)c1	-3.66% (inactive)	
c1ccc(CN2CCN(CCOCCOc3cccc4ccccc34)CC2)cc1	-13.4% (inactive)	
COCCCNC(=O)C1CCN(c2nc(C)cc(C)n2)CC1	1.61% (inactive)	
C#CCOCCOCCOCCNc1nc(N2CCN(C(=O)CCCCCCCCCCNC(=O)Cn3cc(CCCCCN)nn3)CC2)nc(N2CCN(C(=O)CCCCCCCCCCNC(=O)Cn3cc(CCCCCN)nn3)CC2)n1		10.4 µM (active)
COc1ccc(-c2cc(C(F)(F)F)nc(S(C)(=O)=O)n2)cc1	-3.75% (inactive)	
COCCN1Cc2cccc(C(=O)N3CCN(c4cc(C)ccc4C)CC3)c2C1=O	-0.0848% (inactive)	
Cc1nc(NC(C)C)c2cnn(CCc3ccccc3)c2n1	-3.81% (inactive)	
CCc1cc2cccc(C)c2nc1SCC(=O)N1CCN(C(=O)c2ccco2)CC1	1.25% (inactive)	
CC(C)C(=O)N=c1sc2cc(F)cc(F)c2n1C	1.36% (inactive)	
O=C(Nc1ncccc1Cl)c1cccc(F)c1	1.04% (inactive)	
CCOC(=O)C1CCCN(C(=O)c2cc(-c3ccco3)nc3ccccc23)C1 (centres undefined)		18.5 µM (active)
CC(C)(C)C(=O)Nc1c2c(nc3c1CCC3)CCCC2	-3.96% (inactive)	
CCOc1ccc2nc(NC(=O)Nc3ccccc3)sc2c1	-2.42% (inactive)	
COC(=O)c1[nH]c2ccccc2c1NC(=O)CN1CCCc2ccccc21	-0.131% (inactive)	

SMILES	activity change, negative = inhibition	Potency
COC(=O)C1CCN(C(=O)COC(=O)CC(NC(N)=O)c2ccc(Cl)cc2)CC1 (centres undefined)	1.45% (inactive)	
CSCCC(NC(=O)c1cc(C(C)(C)C)oc1C)C(=O)O (centres undefined)	-0.12% (inactive)	
O=C(CC(C(=O)O)C1CCCO1)NCCc1ccc2c(c1)OCO2 (centres undefined)	4.46% (inactive)	
O=C(c1ccccc1)c1ccc2nc(-c3ccco3)c(-c3ccco3)nc2c1	-1.57% (inactive)	
CCSc1nc(N2CCCCC2)c2c(c1C#N)CCCC2	0.094% (inactive)	
COc1ccc(C(=O)OCC(=O)c2c[nH]c3ccccc23)c(OC)c1	-0.191% (inactive)	
Cc1cccc(-c2nnc3n2N=C(c2ccc(Br)cc2)CS3)c1	4.34% (inactive)	
N#CC(c1ccccc1)c1ccc(C(=O)c2ccc(F)cc2)cc1 (centres undefined)	3.03% (inactive)	
COC1=CCC2([N+](=O)[O-])CN(CCO)CC1([N+](=O)[O-])C2 (centres undefined)	-1.18% (inactive)	
O=C(CN1CCOCC1)Nc1ccc(C2CCCCC2)cc1	-3.53% (inactive)	
CCOc1ccccc1C(=O)N[C@H](C(=O)Nc1ccc(OC)c(S(=O)(=O)N2CCOCC2)c1)C(C)C	0.171% (inactive)	
Cc1ccc(S(=O)(=O)Nc2ccccc2C(=O)Nc2nc(-c3ccc(F)cc3)cs2)cc1		14.7 µM (active)
COc1ccccc1N1C(=O)CC(N2CCc3ccccc32)C1=O (centres undefined)	0.0977% (inactive)	
Cc1nn(C)cc1CNC(=O)c1ccc(Br)o1	-0.0545% (inactive)	
CC(C)OCCCNC(=O)CN1C(=O)CC(C)(C)S(=O)(=O)c2ccccc21	-6.12% (inactive)	
Cc1ccc(C(=O)O/N=C/c2c(C(F)(F)F)nn(C)c2Sc2ccc(Cl)cc2)cc1	1.05% (inactive)	
O=C(CSc1nc(N2CCCCC2)nc(N2CCCCC2)n1)N1CCN(c2ccccc2)CC1	0.372% (inactive)	
CC(=O)c1c(N2CCCC2)[nH]c(-c2ccccc2)nc1=S	3.15% (inactive)	
O=[N+]([O-])/C(C(Cl)=C(Cl)Cl)=C(\Sc1ccccc1)N1CCCCC1	-3.41% (inactive)	
